NPC1 prom act: activators of NPC1 promoter; Huh7 NPC1 promoter luciferase reporter, 24 h; Potency, µM (series often up to 9.22 µM), for inactives: at the top dose activation, hits mostly activators; actives 2.4% (n = 320,000); AID 485313; further: % of control where 0% means no effect; nearly all actives have a fitted effect of over 60% in size
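Huh7 cells stably carrying NPC1 promoter–luciferase, plated in Opti-MEM with 10% FBS for 2 h, were exposed to compound in DMSO for 24 h at 37 °C; luciferase reagent was added for 10 min and luminescence read.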
SMN2 splice up: enhancers of SMN2 splice variant expression; HEK293 SMN2-luciferase splicing reporter, luminescence, 30-36 h; Potency, µM (series often up to 46.1 µM), inactives show top-dose activity change, positive = activation, actives largely listed as activators; actives 2.8% (n = 210,000); further: % of control where 0% means no effect; nearly all actives have a fitted effect of over 55% in size
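HEK293 cells carry an SMN2 minigene-luciferase reporter in which exon 7 inclusion puts luciferase in frame. Cells were seeded at 2000 cells/well, attached for 10-12 hours, then exposed to compounds for 30-36 hours at 37C before ONE-Glo luminescence.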
Rab9 prom act: activates the Rab9 promoter; Huh7 Rab9 promoter-luciferase reporter, luminescence, 24 h; Potency, µM (top dose mostly 9.22 µM), for the others: at the top dose activation, negative = inhibition, usual class: activators; actives 2.8% (n = 320,000); further: % of control where 0% means no effect; nearly all actives have a fitted effect of over 60% in size
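Huh7 reporter line, Rab9 promoter upstream of luciferase. Compound exposure 24 h at 37 °C in reduced-serum medium with 10% FBS. Read-out: luminescence.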
ELG1 repair inh: blocks ELG1-dependent DNA repair in HEK293T cells. HEK293T ELG1-luciferase reporter, luminescence, 16 h; DNA damage induced by 5-fluorouridine. Potency, µM (top dose mostly 46.1 µM), without a hit: at the highest dose activity change, negative = inhibition, actives largely listed as inhibitors. actives 2.3% (n = 330,000); further: on the % scale 0 is the no-effect control and ±100 the full control effect; nearly all actives have a fitted effect of over 55% in size
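Step one: seed 2,000 cells per well. Step two: pin-transfer compound or DMSO alongside 5-fluorouridine. Step three: incubate 16 hr, 37 °C, 5% CO2. Step four: add ONE-Glo, wait 30 min, read luminescence.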
ELG1 genotox: inducers of genotoxicity in HEK293T ELG1-luciferase cells | HEK293T ELG1-luciferase reporter, luminescence, 16 h | Potency, µM (top dose mostly 46 µM), for the others: at the highest dose activity change, positive = activation, hits mostly activators | actives 1.3% (n = 330,000) | AID 504466; further: % of control where 0% means no effect; nearly all actives have a fitted effect of over 60% in size
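Reporter readout depends on ELG1 protein level, which increases with genetic stress. After 16 hr compound exposure at 37 °C, luciferase activity was quantified using ONE-Glo.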
FLuc modulator: inhibits or activates purified firefly luciferase, miR-21 counter-screen. P08659. purified FLuc, Km substrates, luminescence inhibition. Potency, µM (series often up to 57.5 µM), without a hit: at the highest dose activity change, negative = inhibition, actives largely listed as inhibitors. actives 6.9% (n = 360,000);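 further: plate controls were vehicle for no effect and reference inhibitor for full effect; nearly all actives have a fitted effect of over 55% in size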
Target sequence (P08659 whole entry, looked up): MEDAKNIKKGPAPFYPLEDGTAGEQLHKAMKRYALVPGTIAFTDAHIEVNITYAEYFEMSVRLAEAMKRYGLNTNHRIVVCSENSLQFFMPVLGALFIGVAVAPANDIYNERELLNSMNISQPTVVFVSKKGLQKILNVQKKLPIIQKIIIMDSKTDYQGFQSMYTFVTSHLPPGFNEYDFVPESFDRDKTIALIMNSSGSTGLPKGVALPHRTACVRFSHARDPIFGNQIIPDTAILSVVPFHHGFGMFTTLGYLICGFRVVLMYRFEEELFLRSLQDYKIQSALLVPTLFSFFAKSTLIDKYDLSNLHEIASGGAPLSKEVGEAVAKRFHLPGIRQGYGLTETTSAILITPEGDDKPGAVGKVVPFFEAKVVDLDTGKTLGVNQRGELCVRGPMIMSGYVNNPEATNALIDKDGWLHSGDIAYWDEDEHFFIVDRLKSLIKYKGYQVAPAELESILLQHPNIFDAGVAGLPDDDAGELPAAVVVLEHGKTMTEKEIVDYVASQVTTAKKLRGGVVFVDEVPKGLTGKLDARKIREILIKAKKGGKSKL
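Purified P. pyralis luciferase (10nM final) with 10uM D-luciferin and 10uM ATP (Km levels) in 50mM Tris acetate pH 7.5, 10mM Mg acetate, 0.01% Tween-20, 0.05% BSA; qHTS 6-point titration, ~60 µM downward; luminescence read.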
An asterisk follows results filed as active; ? = inconclusive; / = no result given. This is a sample that favours compounds with a hit; in the whole collection about 9.2% have one here. The call rests on the fitted dose curve; in most records, active means well fitted curve in the direction sought with a large enough effect; inconclusive means small, poorly fitted or top-dose-only effect, or another doubt; inactive means no such curve, though single readings can be large; an effect the other way counts as inactive or inconclusive. Potency means the concentration at half of the fitted maximal effect.

SMILES | NPC1 prom act | SMN2 splice up | Rab9 prom act | ELG1 repair inh | ELG1 genotox | FLuc modulator
CCNC(=O)COC(=O)c1cc(C)n(-c2ccccc2)c1C | 17% | 18% | ? | 26% | ? | ?
COc1ccc(NC(=O)c2cc(C(C)C)on2)cc1OC | 29% | 6% | 22% | ? | ? | ?
COc1ccc(C(=O)Nc2cc(C)on2)c(OC)c1 | 3.2µM* | / | 3.2µM* | ? | ? | 11µM*
CS(=O)(=O)Nc1ccc(C(=O)Nc2ccc3ccccc3c2)cc1 | ? | / | 0.63µM* | ? | ? | 2.4µM*
Cc1oc2c(c1C(=O)Nc1ccc(OC(F)(F)F)cc1)C1=NCCN1C=N2 | / | / | / | / | / | -2%
Nc1c2c(nc3ccc(Br)cc13)N(C1CCCCC1)CC2 | -2% | -10% | -4% | 6% | -8% | ?
COc1ccccc1NC(=O)N1C2CCCC1CC(NC(=O)c1ccccc1)C2 (stereo not drawn) | -4% | -33% | -4% | -17% | -11% | -2%
COc1ccc(NC(=O)CSc2nc3[nH]c(=O)cc(O)c3s2)c(OC)c1 | -1% | / | -1% | 13% | 5% | 2%
Cc1ccc(S(=O)(=O)N2CCOCC2)cc1NC(=O)CSc1ncccn1 | -3% | / | -2% | 23% | 2% | -2%
COC(=O)CCCC(=O)N1CCCC(CCC(=O)NCc2ccc(F)c(F)c2)C1 (stereo not drawn) | -4% | / | -3% | -18% | ? | 17µM*
COC(=O)c1cc(-c2ccc(OC)c(OC)c2)n[nH]1 | -2% | -16% | 14% | ? | 17% | -16%
COc1ccccc1C(=O)N/N=C/c1ccc(Cl)s1 | 10% | ? | 17% | ? | 7% | 19µM*
Oc1ccc2ccccc2c1N=Nc1ccccc1F | ? | / | 2% | 10% | 1% | 17µM*
O=C(Nc1cccc(C(=O)N2CCN(Cc3ccccc3)CC2)c1)c1ccccc1 | -1% | -15% | 4% | 21µM* | -13% | -19%
COc1ccc(S(=O)(=O)N2CCOCC2)cc1NC(=O)CN(C)Cc1c(F)cccc1Cl | 1% | -29% | -2% | 21µM* | -12% | -4%
NS(=O)(=O)c1ccc(NC(=O)/C=C/c2ccc3c(c2)OCO3)cc1 | 5% | -11% | -1% | ? | 10% | -9%
CCN(CC)S(=O)(=O)c1ccc2oc(SCC(=O)Nc3cc(C)on3)nc2c1 | -6% | / | -2% | 10µM* | -1% | -1%
CCc1ccc2nc(SCC(=O)N3CC(=O)Nc4ccccc43)c(C#N)cc2c1 | -11% | 26% | -5% | ? | 10% | -1%
CCOC(=O)c1c(C)[nH]c(C(=O)COC(=O)C2CC2)c1C | 0% | / | -2% | ? | ? | 9.5µM*
COc1cccc(-n2c(SCC(=O)Nc3nccs3)nnc2-c2ccoc2C)c1 | -7% | -11% | -3% | ? | 1% | 5%
COc1ccc(CNC(=O)c2cc3c(C)nc4ccccc4c3o2)c(OC)c1 | -15% | -91% | -26% | 5.8µM* | 1% | 4%
COc1ccc(N2CCN(C(=O)c3cn(Cc4ccccc4)nc3-c3cccnc3)CC2)cc1 | -6% | / | 0% | -20% | 3% | 1%
COc1ccc(CNC(=O)Cn2ncn3cccc3c2=O)cc1 | ? | 11µM* | 1.6µM* | ? | ? | 21µM*
COc1cccc(OC)c1C(=O)Nc1ccc2c(c1)CCCN2S(=O)(=O)c1ccc(C)cc1 | -2% | / | -2% | 0% | -5% | 1%
Fc1ccccc1Nc1nc(N2CCOCC2)nc(N2CCOCC2)n1 | 1% | / | -1% | 5.8µM* | -6% | 0%
SMILES | NPC1 prom act | SMN2 splice up | Rab9 prom act | ELG1 repair inh | ELG1 genotox | FLuc modulator
O=C(CSc1ccc(Cl)cc1)N1N=CCC1c1ccccc1 (stereo not drawn) | -3% | / | 3% | 0% | 0% | -14%
CCc1ccc(C(=O)COC(=O)c2n[nH]c3ccccc23)cc1 | 1.8µM* | -12% | 0.89µM* | ? | 18% | 3µM*
CCn1ccc2cc(S(=O)(=O)N3CCC(C(=O)NCCc4ccccc4)CC3)ccc21 | / | / | / | / | / | -1%
Fc1ccc(CSc2ccc(-c3ccco3)nn2)cc1 | 3.2µM* | 22µM* | 3.2µM* | ? | ? | 4.8µM*
COc1ccc(C(=O)Nc2nc(-c3nnn(-c4cc(OC)ccc4OC)c3C)ns2)cc1 | / | / | / | / | / | -12%
C/C(=N\NC(=O)c1c(Cl)cnn1C)c1cccc(NC(=O)c2ccc(C)cc2)c1 | ? | / | ? | ? | 4% | 2.4µM*
Cc1ccc(NCc2cccn2-c2nnc(N3CCC(C(=O)NCCc4ccccc4)CC3)s2)cc1 | / | -36% | / | / | / | -8%
CCOc1ccc(CNC(=O)CN2C(=O)C(c3ccccc3)Oc3cccnc32)cc1 (stereo not drawn) | -5% | / | -10% | -5% | -6% | 0%
COc1ccc(N2CCN(S(=O)(=O)c3ccc4c(c3)NC(=O)C(C)S4)CC2)cc1 (stereo not drawn) | -17% | / | -29% | 10% | -2% | -1%
COc1ccc(C(=O)Nc2ccc3oc(-c4ccc(F)cc4Cl)nc3c2)cc1 | / | / | / | / | / | -11%
COc1ccc(-n2nc3cc(C)c(N)c(Br)c3n2)cc1 | 2.8µM* | 7.9µM* | 1.3µM* | ? | 7.3µM* | 1.1µM*
CCOC(=O)C1CCCN(C(=O)CNC(=O)c2nn(-c3ccc(OC)c(Cl)c3)c(=O)c3ccccc23)C1 (stereo not drawn) | -1% | / | 0% | ? | -12% | 6.7µM*
Cn1cc(Cl)c(/C(N)=N/OC(=O)c2ccccc2C(F)(F)F)n1 | 3.5µM* | / | 4.5µM* | ? | 21µM* | 12µM*
Cc1cccc(NC(=O)c2cnn3c2NC(=C2CC2)C=C3C(F)F)n1 | / | / | / | / | / | 4%
COc1ccc(O[C@H]2C=C[C@@H](c3ccccc3)O[C@@H]2COC(=O)CCC(C)=NO[C@@H]2O[C@H](COC(C)=O)[C@@H](OC(C)=O)[C@H](OC(C)=O)[C@H]2OC(C)=O)cc1 | -2% | -9% | 1% | ? | 0% | -1%
O=C(COC(=O)c1cccnc1)c1ccc(Cl)c(Cl)c1 | -3% | -2% | 0% | 9% | 1% | 17µM*
N#Cc1cccc(NC(=O)CSc2cccc[n+]2[O-])c1 | / | / | / | 8% | 1% | /
O=C(c1ccco1)N1CCN(C(=S)Nc2ccc(F)c(Cl)c2)CC1 | -2% | / | 5% | 2% | -1% | 6%
CC(=O)NNC(=O)c1sc(=S)n2c1[nH]c(=O)c1sccc12 | -4% | 4% | -4% | ? | -1% | 19µM*
Cc1cccc(Nc2nc(-c3ccc4c(c3)OCCO4)cs2)c1 | 2µM* | 11µM* | 0.89µM* | ? | 2.3µM* | 2.7µM*
O=C1C2CSCN2C(=O)CN1CCCN1CCN(C(c2ccccc2)c2ccccc2)CC1 (stereo not drawn) | 0% | 8% | -1% | 4% | -4% | -4%
Cc1ccc(NC(=O)Nc2ccccc2)cc1[N+](=O)[O-] | ? | 13µM* | ? | ? | -1% | 8.5µM*
O=C(COC(=O)CCC(=O)c1cccs1)Nc1ccccc1[N+](=O)[O-] | 0% | ? | -3% | 5% | -1% | -12%

Source: PubChem
